Some test systems named below: NCI-H23 lung; NCI-H226 lung; NCI-H322M lung; HOP-62 NSCLC; NCI-H460 lung; HOP-92 NSCLC; NCI-H522 lung; A549/ATCC NSCLC; 786-0 renal; COLO 205 colon.
What all share (assay): NCI-60 one-dose screen, 48 h (100 = growth as untreated, 0 = no growth, -100 = all killed)
Holding throughout (settings): 10 µM unless noted

Among the data in PubChem BioAssay (NCI) are growth values, retold here.

About 83,000 compounds went through this panel and 20% of them were active in at least one assay; those are over-represented in the sample as a whole.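 96-well plates, one dose, 48 hours. Percent growth reported; active if below 10.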 A number with no mark means an inactive call. Activity calls are given as the source filed them.

As for `Cc1ccc(S(=O)(=O)n2cc(C(=O)C(=O)N3CCCCC3)c3ccccc32)cc1`, the growth in the assay on NCI-H23 lung was 55.1%; in the assay with NCI-H226 lung, 87.5%; in the assay on NCI-H322M lung, 92.9%; in the assay on HOP-62 NSCLC, 80.3%; in the assay with NCI-H460 lung it was 91.9%; in the assay on HOP-92 NSCLC it was -0.0596% (active). Also, the growth was 70.2% with NCI-H522 lung, 120% in the assay with A549/ATCC NSCLC, 88.7% in the assay with 786-0 renal and 109% in the assay on COLO 205 colon.

For the compound `O=C1Nc2ccccc2/C1=C/C(=O)c1ccc(N2CCCC2)cc1`, the growth with NCI-H23 lung is 31.8%; in the assay on NCI-H226 lung it was 73.4%; in the assay with NCI-H322M lung it was 81.8%; in the assay with HOP-62 NSCLC, 33.4%; in the assay on NCI-H460 lung it was 9.75% (active); in the assay on HOP-92 NSCLC it was 40.4%. Moreover, the growth in the assay with NCI-H522 lung was -2.44% (active); in the assay with A549/ATCC NSCLC, 54.4%; with 786-0 renal, 100%; in the assay with COLO 205 colon, 8.29% (active).

For the compound `C=C(C)[C@@H]1CC[C@]2(COCCCN)CC[C@]3(C)[C@H](CC[C@@H]4[C@@](C)(CCCNCCCN)[C@H](C(=C)C)CC[C@]43C)[C@@H]12`, the growth was -53.5% [100 µM] (active) in the assay on NCI-H23 lung; -41.6% [100 µM] (active) in the assay on NCI-H226 lung; -76.2% [100 µM] (active) in the assay on NCI-H322M lung; -47.7% [100 µM] (active) in the assay on HOP-62 NSCLC; -74.7% [100 µM] (active) in the assay on NCI-H460 lung; -69.5% [100 µM] (active) in the assay on HOP-92 NSCLC. The growth in the assay with NCI-H522 lung was -49.8% [100 µM] (active); with A549/ATCC NSCLC, -55.7% [100 µM] (active); in the assay on 786-0 renal, -49.7% [100 µM] (active); with COLO 205 colon, -50.3% [100 µM] (active).

Consider `N#C/C(C(=O)c1ccccc1)=C1/C(=O)Nc2ccc(F)cc21`, for which the growth in the assay with NCI-H23 lung was 98.4%; in the assay with NCI-H226 lung, 95.4%; in the assay with NCI-H322M lung, 108%; with HOP-62 NSCLC it was 84.8%; in the assay on NCI-H460 lung, 106%; with HOP-92 NSCLC, 115%. In addition, the growth was 96.6% in the assay on NCI-H522 lung, 105% in the assay with A549/ATCC NSCLC, 101% in the assay on 786-0 renal and 119% with COLO 205 colon.

With `CCCCOC(=O)c1c(C)[nH]c(/C=C2\N=C(c3ccc[nH]3)C=C2OC)c1C`, the growth in the assay with NCI-H23 lung was -11.3% (active); with NCI-H226 lung, -0.091% (active); with NCI-H322M lung, -10.5% (active); in the assay with HOP-62 NSCLC, 2.13% (active); in the assay with NCI-H460 lung it was 6.62% (active); in the assay with HOP-92 NSCLC, -17% (active). In addition, the growth is -41.3% (active) with NCI-H522 lung, -9.07% (active) in the assay on A549/ATCC NSCLC, -32.6% (active) in the assay with 786-0 renal and -29.2% (active) in the assay with COLO 205 colon.

`O=C(NNc1ccc(-c2ccccc2)nn1)c1ccccc1`: the growth in the assay with NCI-H23 lung was 99.6%; with NCI-H226 lung it was 102%; in the assay on NCI-H322M lung, 94.7%; with HOP-62 NSCLC it was 104%; with NCI-H460 lung, 100%; with HOP-92 NSCLC, 91.6%. For the same compound, the growth with NCI-H522 lung is 97.8%; in the assay with A549/ATCC NSCLC it was 106%; in the assay on 786-0 renal it was 93.3%; in the assay on COLO 205 colon, 107%.

As to `C#CCC(C(=O)OCC)C(=O)OCC`, the growth in the assay on NCI-H23 lung is 100%; with NCI-H226 lung it was 98.5%; with NCI-H322M lung it was 100%; in the assay with HOP-62 NSCLC, 102%; with NCI-H460 lung, 109%; in the assay on HOP-92 NSCLC, 108%. Further, the growth is 99.1% in the assay with NCI-H522 lung, 100% in the assay with A549/ATCC NSCLC, 107% in the assay with 786-0 renal and 105% with COLO 205 colon.

Turning to `COc1cc(NCc2cn(-c3ccc(C(=O)O)cc3)nc2-c2ccc(C(=O)O)cc2)cc(OC)c1OC`, the growth is 107% in the assay on NCI-H23 lung; 99.3% in the assay with NCI-H226 lung; 93.9% in the assay on NCI-H322M lung; 98.6% in the assay with HOP-62 NSCLC; 99.9% in the assay on NCI-H460 lung; 68.1% in the assay on HOP-92 NSCLC. Besides, the growth is 101% in the assay on NCI-H522 lung, 102% in the assay on A549/ATCC NSCLC, 90.8% in the assay with 786-0 renal and 108% in the assay on COLO 205 colon.

In the case of `CCc1ccc(C2=C/C(=C/c3ccccc3)C(=O)N2CCc2ccc(S(N)(=O)=O)cc2)cc1`, the growth was 101% in the assay with NCI-H23 lung; 99.2% with NCI-H226 lung; 94.5% in the assay on NCI-H322M lung; 96.9% with HOP-62 NSCLC; 100% in the assay with NCI-H460 lung; 99.2% with HOP-92 NSCLC. For the same compound, the growth in the assay with NCI-H522 lung is 100%; in the assay on A549/ATCC NSCLC, 108%; in the assay with 786-0 renal, 98.6%; in the assay with COLO 205 colon, 120%.

Turning to `O=C(N/N=C1\c2ccccc2-c2cccc(C(=O)O)c21)c1ccc(O)cc1`, the growth was 98.2% in the assay with NCI-H23 lung; 89.6% in the assay on NCI-H226 lung; 86.4% in the assay on NCI-H322M lung; 93.8% in the assay with HOP-62 NSCLC; 96.6% with NCI-H460 lung; 78.6% with HOP-92 NSCLC. The growth in the assay with NCI-H522 lung is 86.5%; in the assay with A549/ATCC NSCLC, 95.8%; in the assay with 786-0 renal, 97.5%; with COLO 205 colon it was 107%.

On to `O=C(NCc1ccc(Cn2c(=O)sn(-c3ccccc3)c2=O)cc1)OCc1ccc2c(Br)cc(Br)c(O)c2n1`, for which the growth is -47.2% (active) in the assay on NCI-H23 lung; -25.8% (active) in the assay on NCI-H226 lung; 43.1% in the assay with NCI-H322M lung; -48.4% (active) with HOP-62 NSCLC; -21% (active) with NCI-H460 lung; -58.7% (active) in the assay on HOP-92 NSCLC. The growth is -47.1% (active) in the assay on NCI-H522 lung, -52.3% (active) in the assay on A549/ATCC NSCLC, -78.7% (active) in the assay with 786-0 renal and -75.6% (active) in the assay on COLO 205 colon.

For the compound `C=C(C)[C@@H]1CC[C@]2(C(=O)N3CCN(C)CC3)CC[C@]3(C)[C@H](CC[C@@H]4[C@@]5(C)C/C(=C/c6ccncc6)[C@H](O)C(C)(C)[C@@H]5CC[C@]43C)[C@@H]12`, the growth was 4.32% [100 µM] (active) in the assay on NCI-H23 lung; -51% [100 µM] (active) in the assay with NCI-H226 lung; -27% [100 µM] (active) in the assay with NCI-H322M lung; -38.6% [100 µM] (active) in the assay on HOP-62 NSCLC; -67.4% [100 µM] (active) in the assay on NCI-H460 lung; -39.3% [100 µM] (active) with HOP-92 NSCLC. The growth in the assay with NCI-H522 lung is -46.3% [100 µM] (active); in the assay with A549/ATCC NSCLC, 16.2% [100 µM]; in the assay with 786-0 renal, -90.8% [100 µM] (active); with COLO 205 colon, -74.8% [100 µM] (active).
